About 1,500 (3.8%) of roughly 39,000 compounds were called active. Shown is part of a subset that was picked to be rich in actives.

Drawing on the antibiotic and cytotoxicity screens of Wong et al. (2023), this text covers cytotoxicity call for 26 compounds.

The test system of the experiment is HSkMC (human skeletal muscle cells). Put plainly: cytotoxicity call (relative viability < 0.9). Conditions: 10 µM.
`COc1ccc(NC(=O)Nc2cccc3c2O[C@H](CN(C)Cc2ccc(C(F)(F)F)cc2)[C@@H](C)CN([C@@H](C)CO)C3=O)cc1`: the cytotoxicity call is “inactive”.
The entry for `Cc1ccc(S(=O)(=O)N(C)C[C@@H]2OCCCC[C@H](C)Oc3ccc(NC(=O)Nc4c(C)noc4C)cc3C(=O)N([C@H](C)CO)C[C@H]2C)cc1` is “inactive”.
The entry for `C[C@H]1CN([C@@H](C)CO)C(=O)Cc2cc(NS(=O)(=O)c3ccc(F)cc3)ccc2O[C@H]1CN(C)S(=O)(=O)c1cn(C)cn1` is “inactive”; for `Cc1ccc(S(=O)(=O)N(C)C[C@H]2Oc3ccc(NC(=O)CCN4CCOCC4)cc3C(=O)N([C@H](C)CO)C[C@@H]2C)cc1` it is “inactive”; for `C[C@@H]1CN([C@H](C)CO)C(=O)c2cccc(NC(=O)Nc3ccc(F)cc3)c2O[C@@H]1CN(C)Cc1ccc(-c2ccccc2)cc1` it is “inactive”.
The same measure for `COc1ccccc1-c1cccc(-c2nc(C(=O)Nc3nccs3)cc3c2[C@@H](CCO)N(C(=O)CC2CC2)C3)c1`: “inactive”; for `O=C(O)C1CCC1`: “inactive”; for `C[C@@H]1CO[C@]2(O[C@H]3C[C@H]4[C@H]5C[C@H](O[C@H]6O[C@@H](C)[C@@H](O)[C@@H](O[C@@H]7O[C@@H](C)[C@H](O)[C@@H](O)[C@H]7O)[C@@H]6O)[C@H]6C[C@@H](O)CC[C@]6(C)[C@@H]5CC[C@]4(C)[C@H]3[C@@H]2C)[C@@H](O)C1`: “inactive”.
On to `C[C@@H]1CN([C@@H](C)CO)C(=O)Cc2cc(NC(=O)NC3CCCCC3)ccc2O[C@@H]1CN(C)C(=O)Nc1cccc2ccccc12`, for which the cytotoxicity call is “inactive”.
The same measure for `Cc1noc(C)c1NC(=O)N(C)C[C@@H]1Oc2ccc(NC(=O)Nc3ccc(C(F)(F)F)cc3)cc2C(=O)N([C@H](C)CO)C[C@@H]1C`: “inactive”; for `C[C@H](CO)N1C[C@H](C)[C@@H](CN(C)C(=O)Nc2ccc(F)cc2)Oc2c(NS(=O)(=O)c3cn(C)cn3)cccc2C1=O`: “inactive”; for `O=c1/c(=C/c2cccc(Cl)c2)c2cccc3cccc1c32`: “inactive”.
The entry for `C[C@@H]1CN([C@@H](C)CO)S(=O)(=O)c2ccc(C#CCC3CCCC3)cc2O[C@@H]1CN(C)C(=O)c1cnccn1` is “inactive”; for `C[C@@H]1CCCCO[C@H](CN(C)Cc2ccc(C(F)(F)F)cc2)[C@@H](C)CN([C@@H](C)CO)C(=O)c2cc(NC(=O)Nc3ccc(C(F)(F)F)cc3)ccc2O1` it is “inactive”.
The same measure for `C[C@@H]1CN([C@@H](C)CO)C(=O)c2c(c3ccccc3n2C)-c2ccccc2CO[C@H]1CN(C)Cc1cccc(F)c1`: “inactive”.
For `CC1CC(OC(=O)c2ccccc2O)CC(C)(C)C1` (configuration not stated), the cytotoxicity call is “active”.
The same measure for `C[C@H](O)C#Cc1ccc2c(c1)O[C@H](CN(C)C(=O)Nc1ccccc1)[C@H](C)CN([C@H](C)CO)S2(=O)=O`: “inactive”.
The same measure for `C[C@@H]1CN([C@@H](C)CO)C(=O)c2cc(NC(=O)Nc3ccccc3)ccc2O[C@@H]1CN(C)C(=O)Nc1ccc(C(F)(F)F)cc1`: “inactive”; for `CCCN(C)C[C@@H]1OCCCC[C@@H](C)Oc2ccc(NC(=O)Nc3ccc(C(F)(F)F)cc3)cc2C(=O)N([C@H](C)CO)C[C@@H]1C`: “inactive”; for `C[C@@H]1CN([C@@H](C)CO)C(=O)c2cc(NC(=O)Cc3cn(C)c4ccccc34)ccc2O[C@@H]1CN(C)C(=O)Nc1cccc2ccccc12`: “active”.
The same measure for `O=C(CN1CCOCC1)NCC[C@@H]1CC[C@@H](NC(=O)Cc2ccccn2)[C@H](CO)O1`: “inactive”; for `C[C@@H]1CN([C@H](C)CO)C(=O)c2cccc(NS(=O)(=O)c3ccc(Cl)cc3)c2O[C@@H]1CN(C)Cc1ccc(Oc2ccccc2)cc1`: “inactive”; for `CN(C)C(=O)c1ccc(-c2cccc(-c3nc(C(=O)NC4CCCC4)cc4c3[C@H](CCO)N([S@@](=O)C(C)(C)C)C4)c2)cc1`: “inactive”.
As to `C[C@H]1CN([C@@H](C)CO)C(=O)c2cccc(NC(=O)Nc3ccc(C(F)(F)F)cc3)c2O[C@@H]1CN(C)C(=O)Nc1ccc2c(c1)OCO2`, the cytotoxicity call is “active”.
The same measure for `NC(=O)N1C(=O)[C@H]2[C@H](C1=O)[C@H]1C=C(CCCO)[C@@H]2[C@H](c2ccc(CN3CCCC3)cc2)N1Cc1sc2ccccc2c1Cl`: “inactive”.
The entry for `Nc1ncnc2c1c(-c1ccc(Cl)cc1)nn2-c1cccc(-c2cnnn2Cc2cccc(-c3ccccc3)c2)c1` is “active”.
